Screening results deposited in PubChem by several laboratories.
S1P2 agonist = activates the human S1P2 receptor. S1P2-expressing cell line, agonist reporter read-out. activation, % at 4.5 µM. 0.46% of 97,000 active. AID 729; in the data active means activation above about 16%;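 further: 0% = vehicle low control and 100% = maximal reference agonist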
Target sequence (O95136 whole entry, looked up): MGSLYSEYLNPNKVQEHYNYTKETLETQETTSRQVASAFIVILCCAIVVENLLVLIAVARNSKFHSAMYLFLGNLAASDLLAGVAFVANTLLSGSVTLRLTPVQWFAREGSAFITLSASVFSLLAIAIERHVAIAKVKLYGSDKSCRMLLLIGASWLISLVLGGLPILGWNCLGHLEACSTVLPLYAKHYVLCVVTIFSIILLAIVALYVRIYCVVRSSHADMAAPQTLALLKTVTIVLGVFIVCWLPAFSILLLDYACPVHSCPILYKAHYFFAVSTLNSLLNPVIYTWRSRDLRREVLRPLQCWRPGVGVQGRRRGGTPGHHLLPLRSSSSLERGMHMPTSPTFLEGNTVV
PostGolgi yeast = growth inhibition of a yeast mutant, post-Golgi transport screen. inhibition, % at 10 µM. 0.9% of 98,000 active. post-Golgi transport phenotypic cell assay;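 further: yeast cells grown in 1536-well plates; yeast grown about 18 h at 30C before absorbance read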
S1P2 blocker = blocks the human S1P2 receptor; inhibition, % at 5 µM; AID 736; cell-based S1P2 antagonist assay, inhibition at 5 uM; 0.21% of 97,000 active; in the data active means inhibition above about 45%;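 further: CRE beta-lactamase reporter cells expressing human S1P2 stimulated with S1P; 0% = agonist at EC80 alone and 100% = agonist plus reference antagonist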
PostGolgi ctrl = growth of the yeast control strain, post-Golgi counter-screen; efflux-deficient yeast background strain, growth absorbance A615, 16 h; inhibition, % at 10 µM; 5% of 98,000 active; AID 738
GALR2 antag = GALR2 (human) receptor antagonism; O43603; GALR2-expressing cells, antagonist mode; inhibition, % at 4 µM; 0.39% of 140,000 active; AID 828; in the data active means inhibition above about 27%;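 further: cells stimulated with galanin 1-16 at roughly its EC80; 0% = agonist challenge control and 100% = basal control without agonist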
GALR2 agonist = agonists of human galanin receptor 2 (GALR2) | activation, % (concentration not given with the values) | O43603 | GALR2-expressing cells, agonist activation read-out | 0.48% of 140,000 active; in the data active means activation above about 5%, passing the limit was not always enough;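 further: 0% = vehicle buffer wells and 100% = reference agonist at full effect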
* hit, by the source's call; nt = no result shown. Only a selection was taken, and hits are over-represented in it overall. Unless noted, no stated cut-off is given here; in the data, active means inhibition above about 30%; inactive means the rest.

SMILES	S1P2 agonist	PostGolgi yeast	S1P2 blocker	PostGolgi ctrl	GALR2 antag	GALR2 agonist
Cc1ccc2[nH]c(C)c(CCNC(=O)C3CCCCC3C(=O)OCC(F)(F)F)c2c1 (configuration not stated)	nt	nt	nt	nt	1	-2
CCOC(=O)C1CCN(C(c2cc3ccc(C)c(C)c3[nH]c2=O)c2nnnn2C2CCCCC2)CC1 (configuration not stated)	-2	13	19	4	5	-1
COc1cccc(C(=O)COC(=O)c2ccc(NC(C)=O)cc2)c1	nt	nt	nt	nt	-9	0
O=S(=O)(/C=C/c1ccccc1)c1ccccc1	-10	1	-1	5	-3	0
Cc1cc(Nc2nc3ccccc3[nH]c2=O)n(-c2ccccc2)n1	nt	-4	nt	10	3	0
O=C(Cn1nc(C(F)(F)F)cc1C1CC1)NCc1ccccc1F	nt	nt	nt	nt	-2	-1
CC(NC(=O)c1ccccc1)c1ccc(F)cc1 (configuration not stated)	nt	nt	nt	nt	10	0
CC1CC(C)(C)CC2(C1)NC(=O)N(CC(=O)NC1CCCc3ccccc31)C2=O (configuration not stated)	nt	nt	nt	nt	4	0
CC1CC(C)(C)NC(=S)N1CCCC(=O)N1CCN(c2ccc(F)cc2)CC1 (configuration not stated)	nt	nt	nt	nt	2	0
CC(=O)N1c2c(cc(Br)cc2S(=O)(=O)N2CCN(C(=O)c3ccco3)CC2)CC1C (configuration not stated)	-1	4	5	9	-14	1
CCOC(=O)C(NC(=O)c1ccc(F)cc1)(Nc1nnc(C)s1)C(F)(F)F (configuration not stated)	nt	1	nt	30*	-1	0
O=C1C2CC=CCC2C(=O)N1c1n[nH]c(-c2ccccc2)n1 (configuration not stated)	-1	9	-27	-3	-12	-2
CC(C)(C)C(=O)/C=C(N)/C=C/c1ccccc1	-6	-2	-7	33*	10	-3
Cc1ccc(C(=O)O/N=C/c2c(N3CCOCC3)n(C)c3ccccc23)cc1	-6	16	27	32*	11	-2
Cc1cc(C)nc(N2CCCC(C(=O)Nc3nc4ccc(S(C)(=O)=O)cc4s3)C2)n1 (configuration not stated)	-6	-3	9	34*	3	-2
COc1ccc(OC)c(NC(=O)CN2CCC(C(=O)c3ccc(C)cc3)CC2)c1	-8	-2	-2	35*	-19	1
CCOc1ccc(NC2c3ccccc3C(=O)N2Cc2ccc3c(c2)OCO3)cc1 (configuration not stated)	-8	-3	8	31*	11	-1
CC(=O)c1nc2ccccc2n1S(=O)(=O)c1ccc(Cl)cc1	-3	-1	5	10	-3	0
O=C1CCCC2=C1C(c1ccc(Cl)cc1)C1C(=O)c3ccccc3C1=N2 (configuration not stated)	-6	10	5	43*	-10	1
NC(=O)NCc1ccc(Cl)cc1	-10	-9	6	-1	5	-2
C=CCc1c(C)nc(SC)nc1Nc1ccc(C(C)=O)cc1	-12	6	-15	31*	-5	-1
Cc1cc(Cl)ccc1OCCCC(=O)Nc1cccnc1	-6	34*	-2	25	11	-1
COc1ccc(C)cc1NC(=O)CN1CCN(S(=O)(=O)c2ccc(C(C)C)cc2)CC1	-11	-5	3	17	12	-1
O=C(O)c1ccccc1C(=O)Nc1ccccc1	0	-1	4	40*	-4	-2
COc1ccc(C(=O)Nc2ccc(N3CCN(C(=O)C(C)C)CC3)cc2)cc1[N+](=O)[O-]	nt	nt	nt	nt	7	-1
SMILES	S1P2 agonist	PostGolgi yeast	S1P2 blocker	PostGolgi ctrl	GALR2 antag	GALR2 agonist
CCOC(=O)C1=C(O)/C(=C/c2cn(CC(=O)NCC3CCCO3)c3ccccc23)SC1=Nc1ccc(C)cc1 (configuration not stated)	-5	nt	3	nt	34*	1
O=C(N/N=C/C=C/c1ccccc1)c1ccccc1Br	-2	-6	10	2	12	-1
CCOc1cc2c(cc1C(C)(C)C)NC(=O)CS2	0	2	-17	35*	-2	0
CC(C)(C)c1cc(NCCCn2ccnc2)n2ncc(-c3ccc(Cl)cc3)c2n1	-10	58*	20	93*	-4	0
O=C(COC(=O)/C=C/c1cccs1)Nc1nc(-c2ccccc2)cs1	nt	nt	nt	nt	0	-1
CC1CCCN(C(=O)CSCC(=O)Nc2nc(-c3cccs3)cs2)C1 (configuration not stated)	-4	-5	-6	64*	-6	-3
Cc1nc2c3ccccc3nc(SCC(=O)N3CC(C)CC(C)C3)n2n1 (configuration not stated)	7	0	-57	32*	-14	-1
Cc1ncc(CCl)c2c1OC(C)(C)OC2	-4	nt	0	nt	3	-2
COC(=O)c1cc2sc(Cl)cc2n1CC(=O)N1CCCc2ccccc21	-3	-8	7	36*	0	1
CC1=C(C(=O)OC(C)C)C(c2ccccn2)n2ncnc2N1 (configuration not stated)	0	-1	5	33*	3	1
O=C(c1cccc(F)c1)N1CCN(c2cc(N3CCCCC3)c(F)cc2[N+](=O)[O-])CC1	-6	-12	10	52*	-6	-2
COC(=O)NNC(=O)Cc1cccc2ccccc12	nt	nt	nt	nt	6	-1
Cc1ccc(C)c(OCC(=O)Nc2nc3ccc([N+](=O)[O-])cc3s2)c1C	1	6	-10	34*	4	-1
COc1ccccc1N1CCN(C(=O)c2cc(-c3cccs3)on2)CC1	nt	11	nt	50*	1	-1
CCN(CC)S(=O)(=O)c1cccc(-c2nnc(SC(C)C#N)n2Cc2ccccc2)c1 (configuration not stated)	nt	11	nt	21	4	0
COc1ccccc1OCC(=O)N(Cc1nc(-c2ccc(Cl)cc2)no1)C(C)C	-2	-8	-2	46*	-7	-2
CC/C(=N\NC(=O)c1ccc(CN(C)S(=O)(=O)c2ccc(C)cc2)cc1)c1ccc(OC(F)F)cc1	nt	nt	nt	nt	7	0
CCOc1ccc(-c2noc(CCC(=O)NC)n2)cc1OCC	nt	1	nt	-7	10	-2
O=C(c1n[nH]c(=O)c2ccccc12)N1CCN(c2ccccc2Cl)CC1	-5	-2	13	50*	-12	0
Cc1ccc(C)c(-n2nnnc2SCC(=O)NCCC2=CCCCC2)c1	0	-1	9	39*	-4	-2
COc1ccc(/C=C\C(=O)CC(O)(c2ccccc2)C(F)(F)F)cc1 (configuration not stated)	2	-4	6	38*	-7	0
CCOc1cc(-c2noc(CCC(=O)Nc3cccnc3)n2)ccc1OC	nt	-2	nt	33*	7	-1
Cn1cc(C(c2ccccn2)c2cn(C)c3ccccc23)c2ccccc21	-5	10	3	53*	12	-2
O=c1c2ccccc2nc(SCc2nnc(-c3ccccc3Br)o2)n1-c1ccccc1	-3	-1	-8	39*	-1	-2
CCCNC(=O)c1c(N)n(-c2cccc(OC)c2)c2nc3ccccc3nc12	21*	33*	-29	50*	-5	18*
Cc1ccccc1N1CCN(Cc2c(C#N)c3ccccc3n2C)CC1	0	2	-11	14	-4	1
